Source: PubChem BioAssay AID449764 (Southern Research Specialized Biocontainment Screening …, 2010)
The whole screen tested about 2,300 compounds, of which about 1,700 (74%) were called active. The set was probably picked from earlier hits. This is one part of the list. Entries with a potency or affinity are not part of this list. Unmarked numbers belong to inactive results. How the calls were made is not given here.

Experiment: Mycobacterium tuberculosis H37Rv growth inhibition, no glycerol, confirmatory dose response (AID 449764);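 further: growth read after 7 days of incubation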
Conditions: series mostly up to 100 µM; inhibition: at the top concentration

SMILES | inhibition [%]
O=C(CCN1C(=O)C2CCCCC2C1=O)Nc1nc(-c2ccc(F)c(F)c2)cs1 (centres undefined) | 4.25
COc1ccc(OCc2nnc3n2N=C(c2ccccc2)C(CC(=O)O)S3)cc1 (centres undefined) | -2.9
COc1ccc(NC(=O)c2ccc(Cl)c(S(=O)(=O)N3CCc4ccccc4C3)c2)cn1 | -1.34
CCOc1ccc(N(C(=O)/C=C/C(=O)Nc2cc(C)on2)C(C(=O)NC2CCCC2)c2ccccc2C)cc1 (centres undefined) | 21.2
CC(C)Cn1[nH]c2c3c(ccc2c1=O)C(=O)c1ccccc1C3=O | 6.42
Cc1ccc(C(=O)Nc2cccc(C(F)(F)F)c2)cc1Nc1ncnc2nc[nH]c12 | 15
Cc1ccc(Cl)cc1N1CCN(Cc2nc3ccsc3c(=O)[nH]2)CC1 | 7.19
COc1ccc(-c2cc3ccccc3oc2=O)cc1NC(=O)c1ccc([N+](=O)[O-])o1 | 1.39
COc1ccc(N2CCN(c3ccnc4cc(Cl)ccc34)CC2)cc1 | -0.33
Fc1ccc(N/N=C2/CC(c3ccccc3)Oc3ccccc32)c(F)c1 (centres undefined) | 5.36
Oc1ccc2cc(Br)ccc2c1CN1CCCC1 | -3.14
COc1ccc(-c2nc3ccccn3c2CN2CCN(c3ccccc3F)CC2)cc1 | 0.17
CCOC(=O)C(=NC1CCS(=O)(=O)C1)NNc1ccc(Br)cc1 (centres undefined) | -10.1
CCOc1ccc(NC(C)c2cc(Cl)ccc2O)cc1 (centres undefined) | 2.69
Brc1cccc2sc(N3CCN(c4ccccc4)CC3)nc12 | 7.12
NC(=O)/C(=N\OC(=O)c1ccco1)c1nc(-c2ccc(Br)cc2)cs1 | -1.01
Cc1cccc(C)c1OCC(O)CN1CCC(CN2C(=O)c3cccc4cccc(c34)C2=O)CC1 (centres undefined) | -1.32
CC1(C)SC(=S)N(NC(=O)Nc2cccc3ccccc23)C1N(O)C(=O)Nc1ccccc1 (centres undefined) | 6.93
O=[N+]([O-])c1nn(-c2ccc(Cl)cc2)n(O)c1=NCc1cccnc1 | -6.84
CCCCCCC(=O)N/N=C/c1ccc(Br)cc1 | 6.63
CCCCCCSc1nsc(NC(=O)CC(C)C)n1 | 3.62
COC(=O)Cc1ccc(NC(=S)Nc2ccccn2)cc1 | 2.82
CCOc1ccc(NC(=S)Nc2cc(-c3ccccc3)[nH]n2)cc1 | 26.8
CC(C)c1ccc2nc(N)sc2c1 | 0.13
O=C(/C=C/c1ccc(Cl)cc1)N1CCN(c2ccc(Cl)cc2[N+](=O)[O-])CC1 | -4.08
COC(=O)c1cc(NC(=O)c2c(F)c(F)c(F)c(F)c2F)cc(C(=O)OC)c1 | 4.27
NC(=O)N1CCC2(CC1)NC(=O)N(c1ccccc1)N2 | -5.19

SMILES | inhibition [%]
O=C(/C=C/c1ccc(OCCCF)cc1)Nc1ccnc(-c2ccncc2)n1 | -1.8
Cc1oc(C)c2c(=O)ccc3c(c12)OC(N)=C(C#N)C3c1ccccc1Cl (centres undefined) | -20.1
Cc1nn(C(C)(C)C)c(NC(=O)c2ccc(Cl)cc2Cl)c1Br | 0.12
O=C(c1ccccc1)c1nn(-c2ccc(Cl)cc2)cc1C(=O)c1cc2ccccc2oc1=O | 9.58
Cc1ccc(F)cc1CNC(=O)c1cc(COc2ccc3ncccc3c2)on1 | 2.7
CCN(CC)S(=O)(=O)c1cc(C(=O)Oc2cccc(-c3cnc4ccccc4n3)c2)ccc1Br | -9.99
Cc1cc(-n2c(C)cc(C(=O)COc3ccc4ccc(=O)oc4c3)c2C)no1 | -3.2
COc1ccc(N/C=C(\C2OC(=O)c3ccccc32)[N+](=O)[O-])cc1 (centres undefined) | -3.38
CC(C)c1nc2scc(-c3ccc(Cl)cc3)c2c(=O)n1N | -7.39
NN/C(=C\[N+](=O)[O-])Nc1ccc(Cl)cc1 | 24.2
C/C(CC(=O)Nc1ccc2c(c1)OCCO2)=N\NC(=O)c1ccccc1F | -0.62
Cc1ccc2c(c1)Oc1ccc(NC(=O)CCl)cc1C(=O)N2 | 3.7
CCCc1cc(=O)[nH]c(SCC(=O)N2CCCC2=O)n1 | 6.69
O=C(Nc1ccc(-n2cccc2)cc1)C1CC1 | 24.6
O=c1c2ccc(Cl)cc2nc(-c2ccc([N+](=O)[O-])cc2)n1O | 21.4
COc1ccc(N2CCN(Cc3cc4c(cc3O)CCC4)CC2)cc1 | 4
C=CCn1c(N)cc(=O)nc1SC(CC)C(=O)Nc1ccc(C(C)=O)cc1 (centres undefined) | 3.97
C[C@H](O)[C@H](O)[C@H]1CNc2nc(N)[nH]c(=O)c2N1 | -11.6
CCCCc1ccc(NC(=S)N2CCN(c3ncccn3)CC2)cc1 | 4.9
COC(=O)Cc1ccc(NC(=O)c2ccc(Br)o2)cc1 | 0.53
C=C(C)C1CCC(C)=C1COC(=O)Nc1ccccc1 (centres undefined) | -12.8
Cc1nc(SCC(=O)Nc2ccc(OCc3ccccc3)cc2)n[nH]1 | 0.31
COc1ccc(-c2cc3n(n2)CCc2nc4ccccc4n2-3)cc1 | 26.8
C/C(=C\C(=O)c1ccccc1)Nc1ccc(Cl)c(Br)c1 | -1.81
COc1ccc(/C(O)=C/Sc2nnc(Cc3ccccc3)o2)cc1 | 4.86
CCn1c2ccccc2c2cc(NC(=O)CN(C)CC(=O)Nc3ccc(N4CCOCC4)cc3)ccc21 | -3.49
C=CCc1cccc2cc(C(=O)OCC(=O)c3ccccc3)c(=O)oc12 | 3.21
